Source: PubChem BioAssay (NCATS)
Values joined by “and” are separate entries in the source; they are usually repeats but may differ in a detail not shown here. Equal values may be shown once. Inconclusive results are not listed. Where a call stands in place of a potency, no number is given. Active and inactive are the calls of the source. Calls come from the whole dose curve; as a rule, active = well fitted inhibition curve with a large enough effect; inconclusive = small, poorly fitted or top-dose-only effect; inactive = flat fitted curve, though single readings scatter.

Key:
[1] = test system: Zika virus NS2B-NS3 protease (linked construct); assay: Confirmatory screen NINDS AMC qHTS for Zika virus inhibitors (AID 1347152); note: potency is the fitted concentration of half-maximal effect
Summary of the method: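 Linked NS2B-NS3 1 nM, Tris pH 8.0/0.01% Tween 20; cpd 15 min RT dark; + Nle-KRR-AMC 10 µM (Km 18.3 µM); read 0 and 15 min, 340/450 nm; %inh vs controls, 4-param Hill.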

[2] = test system: Zika virus NS2B-NS3 protease (unlinked complex); assay: Confirmatory screen GU AMC qHTS for Zika virus inhibitors (AID 1347153)
Summary of the method: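 Noncovalent NS2B hydrophilic domain/NS3 protease complex (25 nM) in 10 mM Tris-HCl pH 8.0, 0.01% Tween 20 was preincubated 15 min at room temperature with compounds. Then 10 µM AMC substrate (Km 18.3 µM) was added; fluorescence was read over 15 min and fitted to a 4-parameter Hill equation.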
Note: nearly all actives have a fitted effect of over 70% in size.

| SMILES | Potency [1] | Potency [2] |
| --- | --- | --- |
| O=C(O)c1cn(-c2ccc(F)cc2)c2cc(N3CCNCC3)c(F)cc2c1=O | 24.1 µM (active) and 27.1 µM (active) | – |
| Cc1nc(-c2ccc(OCC(C)C)c(C#N)c2)sc1C(=O)O | – | inactive |
